Data: PubChem BioAssay AID463173 (ICCB-Longwood Screening Facility, Harvard Medical School, 2010)
Hit rate of the full screen: of about 52,000 compounds, about 4,300 (8.3%) were called active. Cut-off read from the data, not from the text of the source: active = survival mostly below about 52% (no sharp cut-off); inactive = mostly above about 56%. The full list was thinned out, with actives kept by preference.

The molecules below were run on DeltatarO mutant (assay: growth inhibition of S. aureus wild type versus tarO mutant, primary screen, teichoic acid synthesis inhibitors, RN4220, OD600 (AID 463173)). Settings: OD600, 18 h, stronger effect = lower value, screened at 18.75 µg/mL (by protocol).
For `Cc1ccccc1NC(=O)CSC1=Nc2ccccc2C2=NC(Cc3ccccc3)C(=O)N12` (stereo not drawn), the survival was 84% (inactive). For `O=C(Cn1c(=O)n(-c2ccccc2Cl)c(=O)c2sc3ccccc3c21)N1CCCC1`, the survival was 80% (inactive). With `O=C(CSc1c2c(nc3ccc(Cl)cc13)CCCC2)NCc1ccccc1Cl` the survival was 119% (inactive). In the case of `CCC(=O)c1cc2c(cc1NC(=O)c1cccc(Cl)c1)OCCO2`, the survival is reported as 105% (inactive). In the case of `COc1ccc2oc(=O)c(-c3nc(-c4cccs4)no3)cc2c1`, the survival is reported as 73% (inactive). For `O=C(Nc1ccccc1C(F)(F)F)c1noc2c1CCCC2`, the survival was 63% (inactive). For `O=C(Nc1nc2c(Cl)cccc2s1)c1ccc(S(=O)(=O)N2CCc3ccccc32)cc1`, the survival was 69% (inactive). In the case of `Cc1nn(C)c2c1c(-c1ccccc1)cc(=O)n2Cc1c(F)cccc1Cl`, the survival is reported as -5% (active). `O=C(Cn1cc(SCc2ccc(C(F)(F)F)cc2)c2ccccc21)N1CCOCC1` was tested, and the survival was 85% (inactive). For `CCc1nnc2c3ccccc3nc(Nc3ccc(C(C)=O)cc3)n12`, the survival was 78% (inactive). `CCOc1ccc(CCNC(=O)c2cn(C)c3ccc(S(=O)(=O)N4CCCCCC4)cc3c2=O)cc1OCC` was tested, and the survival was 61% (inactive). In the case of `CCOC(=O)c1sc2ccccc2c1S(=O)(=O)Nc1ccc(N(C)C)cc1`, the survival is reported as 126% (inactive). `CCCOc1ccc(Cn2c(=O)sc3ccccc32)cc1` was tested, and the survival was -1% (active). For `COc1ccccc1NC(=O)N1CCN(Cc2ccccc2)CC1`, the survival was 87% (inactive). For `CCOc1ccc(C(=O)Nc2ccc3nc(N(CC)CC)cc(C)c3c2)cc1`, the survival was 70% (inactive). For `S=c1[nH]nc(CCCOc2ccc(Cl)cc2Cl)o1`, the survival was 54% (inactive). With `CCc1cc(C(=O)NCc2ccc(F)cc2)no1` the survival was 53% (inactive). In the case of `CCC(=O)N1c2ccc(S(=O)(=O)CCC(=O)N3CCN(c4cc(C)ccc4C)CC3)cc2CC1C` (stereo not drawn), the survival is reported as 85% (inactive). With `Cc1ccc(COc2ccc3oc(-c4ccccc4)c(C(=O)O)c3c2)cc1` the survival was 34% (active). For `Cc1nc2nc(C(F)(F)F)[nH]c2cc1Br`, the survival was 4% (active). For `CCCn1c(SCC(O)c2cccc(OC)c2)nc2ccccc21` (stereo not drawn), the survival was 84% (inactive). `CCN(CC)S(=O)(=O)c1cccc(C(=O)NCc2ccccc2)c1` was tested, and the survival was 49% (inactive). In the case of `COc1ccccc1NC(=O)Cn1ccn(-c2cc(C)cc(C)c2)c(=O)c1=O`, the survival is reported as 55% (inactive). `O=C(O)c1ccc(NC(=O)c2cc(S(=O)(=O)N3CCCCC3)c(Cl)cc2Cl)cc1` was tested, and the survival was 165% (inactive). In the case of `Cc1cc(C)cc(NC(=O)CSc2nc3ncccc3[nH]2)c1`, the survival is reported as 76% (inactive). `COc1cc(-c2noc(CSc3nc(-c4ccc(F)cc4)cc(=O)[nH]3)n2)cc(OC)c1OC` was tested, and the survival was 69% (inactive). In the case of `COc1ccc(-n2ccnc2SCC(=O)Nc2ccc3c(c2)OCO3)cc1`, the survival is reported as 105% (inactive). With `Cc1oc(-c2ccccc2Cl)nc1CS(=O)(=O)CC(=O)NC(C)CCc1ccccc1` (stereo not drawn) the survival was 76% (inactive). In the case of `O=C(CSc1nc(-c2ccco2)cc(C(F)(F)F)n1)N1CCCC1`, the survival is reported as 79% (inactive). With `CCc1cccc(NC(=O)Nc2csc3c2CCCC3)c1` the survival was 114% (inactive). `Cc1ccc(C)c(CN2C(=O)CSc3ccc(C(=O)NCc4ccc(F)cc4)cc32)c1` was tested, and the survival was 46% (active). In the case of `O=S(=O)(NCc1nc2cccnc2n1Cc1ccc(F)cc1)c1ccc(Cl)s1`, the survival is reported as -5% (active). For `c1ccc(Cn2nnnc2C(c2cccs2)N(Cc2cccnc2)Cc2ccco2)cc1` (stereo not drawn), the survival was 64% (inactive). For `COc1ccc2c(c1)c1c(c(=O)n(-c3ccc(F)c(Cl)c3)c(=O)n1Cc1ccccc1C)n2C`, the survival was 83% (inactive). For `CCOC(=O)c1cc(-c2ccccc2)n(-c2cccc(C(=O)Nc3cc(OC)cc(OC)c3)c2)c1C`, the survival was 81% (inactive). `COc1cccc(C(=O)NCCSc2c(-c3ccc(F)cc3)[nH]c3ccccc23)c1OC` was tested, and the survival was 52% (inactive). For `COCCNC(=O)c1ccc(-c2nc(CS(=O)(=O)c3ccccc3)c(C)o2)cc1`, the survival was 119% (inactive). `CC1CCCN(Cc2c(O)ccc3c(=O)c(Oc4ccc(C(C)(C)C)cc4)c(C(F)(F)F)oc23)C1` (stereo not drawn) was tested, and the survival was 17% (active). For `CCOc1ccccc1NC(=O)C(=O)c1cc(C)n(-c2ccc(F)cc2)c1C`, the survival was 114% (inactive). In the case of `Fc1ccc(-c2noc3ncnc(NC4CCCCC4)c23)cc1`, the survival is reported as 67% (inactive). `O=C(C1CC1)N1CCN(c2nc3ccc(F)cc3s2)CC1` was tested, and the survival was 117% (inactive). In the case of `COc1cccc(CNC(=O)CN(c2ccc(C(C)C)cc2)S(=O)(=O)c2c(C)n[nH]c2C)c1`, the survival is reported as 56% (inactive). `O=C(O)c1ccc2nc(-c3cc4cc(Cl)ccc4oc3=O)[nH]c2c1` was tested, and the survival was 69% (inactive). With `Cc1ccc2cc3cc(C(=O)N4CCN(c5ccc(Cl)cc5)CC4)oc3nc2c1` the survival was 85% (inactive). `COc1cc(C2c3c(-c4c(C)cc(C)cc4O)n[nH]c3C(=O)N2Cc2ccco2)cc(OC)c1OC` (stereo not drawn) was tested, and the survival was 67% (inactive). For `COC(=O)c1ccccc1NC(=O)c1nc(S(=O)(=O)Cc2cccc(C)c2)ncc1Cl`, the survival was 39% (active). `Cc1cc(C)cc(NC(=O)c2cccc(N3CCCS3(=O)=O)c2)c1` was tested, and the survival was 101% (inactive). In the case of `Cc1ccc(OCC(=O)Nc2nnc(S(=O)(=O)N3c4ccccc4CC3C)s2)cc1` (stereo not drawn), the survival is reported as 34% (active). For `Cc1cccc(N2CCN(C(=O)CCn3c(=O)c4cccn4c4cccnc43)CC2)c1C`, the survival was 59% (inactive). For `CCOc1ccc(CNS(=O)(=O)c2ccc3[nH]c(=O)ccc3c2)cc1`, the survival was 85% (inactive). `O=C(COCc1cc(-c2cccs2)on1)Nc1cccc(Cl)c1Cl` was tested, and the survival was 75% (inactive). With `Cc1ccc(OC(=O)c2cc(-c3ccc4c(c3)OCCO4)on2)c(C)c1` the survival was -2% (active). In the case of `COc1cccc(-c2cc(C(=O)NCCc3ccc(OC)c(OC)c3)no2)c1`, the survival is reported as 173% (inactive). For `Cc1cc(C)cc(OCC(=O)NC(Cc2c[nH]c3ccccc23)C(=O)O)c1` (stereo not drawn), the survival was 51% (inactive). For `O=C(NC1CCCCC1)c1ccc(Cn2c(SCc3ccccc3)nc3cccnc32)cc1`, the survival was 83% (inactive). With `Cc1ccc(S(=O)(=O)N2CCc3cc(C(=O)Nc4c(F)cccc4F)ccc32)cc1` the survival was 64% (inactive). For `COc1ccc(CNC(=O)CCCn2nc(C)c3c(C)n(-c4ccc(C)cc4)nc3c2=O)cc1OC`, the survival was 74% (inactive). With `COc1cc(NC(=O)C2CCN(S(=O)(=O)c3c(C)noc3/C=C/c3c(C)cc(C)cc3C)CC2)cc(OC)c1` the survival was 78% (inactive). With `CCN1CCc2c(sc(NC(=O)c3ccc(S(=O)(=O)N(CCOC)CCOC)cc3)c2C(N)=O)C1` the survival was 69% (inactive). With `CCOC(=O)c1cnc2ccc(OCC)cc2c1Nc1ccc(OCc2ccccc2Cl)cc1` the survival was 9% (active). For `COc1cccc(N2CCN(c3ccc4nnc(CCC(=O)O)n4n3)CC2)c1`, the survival was 89% (inactive). In the case of `Cc1ccc(-c2nc3n(n2)C(=O)CC(c2ccc(C)cc2)S3)cc1` (stereo not drawn), the survival is reported as 90% (inactive). In the case of `Cc1ccccc1NCc1nc2ccccc2n1CCOc1ccccc1`, the survival is reported as 0% (active). In the case of `O=C(CCCn1c(=O)c2cccn2c2cccnc21)NCc1ccccc1Br`, the survival is reported as 130% (inactive). `Cc1ccc2c(c1)C(=O)C(=O)N2Cc1ccc(OC(C)C)cc1` was tested, and the survival was 120% (inactive). `COc1ccc(N2C(=O)CSC23C(=O)N(CC(=O)NCCc2ccccc2)c2ccccc23)cc1` (stereo not drawn) was tested, and the survival was 94% (inactive). In the case of `Fc1ccccc1Nc1ncnc2c1nc1n2CCCCC1`, the survival is reported as 68% (inactive). In the case of `O=C(/C=C/c1ccc(F)cc1)Nc1nc2n(n1)C(c1ccc(Cl)cc1)C=C(c1ccccc1)N2` (stereo not drawn), the survival is reported as 33% (active). For `Cc1ccc(-c2cc3ncc(C(=O)c4cc(Cl)c(C)cc4O)cn3n2)cc1`, the survival was 84% (inactive). With `O=C(NCCSc1c[nH]c2ccccc12)c1ccccc1Cl` the survival was 57% (inactive). With `Cc1ccc2oc(C(=O)Nc3cccc(-c4nc5ccccc5s4)c3)c(C)c2c1` the survival was 55% (inactive). `Cc1cccc(NC(=O)N2CCC(CN3CCCCCC3)CC2)c1C` was tested, and the survival was 81% (inactive). For `O=[N+]([O-])c1cc(-c2nc(-c3ccccn3)no2)ccc1NCc1ccccc1`, the survival was 39% (active). `Cc1ccc(C)c(-c2ccc(=O)n(C(C)C(=O)Nc3ccccc3C(F)(F)F)n2)c1` (stereo not drawn) was tested, and the survival was 41% (active). For `CC(=O)Nc1ccc(C2=CSC3=NCCN23)cc1`, the survival was 82% (inactive). `O=C(COc1ccccc1F)Nc1ccc2oc(-c3cccc(Cl)c3)nc2c1` was tested, and the survival was 102% (inactive). For `CCOC(=O)c1c(C)sc(-c2c(-c3ccc4c(c3)OCCO4)[nH]c3c2c(=O)[nH]c(=O)n3C)c1O`, the survival was 106% (inactive). For `CC(=O)Nc1ccc2nc(SCc3ccccc3)sc2c1`, the survival was 63% (inactive). `O=C(Nc1ccccc1C(F)(F)F)N1CCN(c2ccc3nnc(-c4ccc(F)cc4)n3n2)CC1` was tested, and the survival was 58% (inactive). `CC(C)(CO)C(O)C(=O)NN` (stereo not drawn) was tested, and the survival was 84% (inactive). For `COCCCn1c(SCC(=O)NCc2ccccc2)nc2c(sc3ccccc32)c1=O`, the survival was 82% (inactive). `CCC(C(=O)NCc1ccccc1OC)n1nc(C)n2c(cc3sccc32)c1=O` (stereo not drawn) was tested, and the survival was 82% (inactive). `COc1ccc(-c2cc(C(F)(F)F)nc(-n3nc(C(F)(F)F)cc3C)n2)cc1` was tested, and the survival was 16% (active). In the case of `COc1ccc(CNC(=O)c2cc(-c3ccc(Br)s3)nc3ccccc23)cc1`, the survival is reported as 77% (inactive). For `CCOC(=O)c1cccc(NC(=O)C2CCN(S(=O)(=O)c3cn(C)cn3)CC2)c1`, the survival was 102% (inactive). `CCN(CCCNC(=O)CN1N=C(c2ccccc2)CCC1=O)c1ccccc1` was tested, and the survival was -5% (active). With `Cc1nnc(Nc2ccc(C(=O)O)cc2)[nH]c1=O` the survival was 108% (inactive). For `Cc1ccc2c(c1)CC(C)N2S(=O)(=O)c1nnc(NC(=O)CC(C)C)s1` (stereo not drawn), the survival was 59% (inactive).
